Screening data deposited in PubChem BioAssay by The Scripps Research Institute Molecular Screening Center.
MOR-DOR ag-1: agonists of OPRM1-OPRD1 heterodimerization, primary screen, cell-based, luminescence; activation, % at 9.3 µM; Mu-type opioid receptor (Homo sapiens) + Delta-type opioid receptor (Homo sapiens), …; cells; AID 504326, 2011; 340,000 compounds, 0.3% hits;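 also: 0% = vehicle-treated cells and 100% = reference agonist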
OPRM1-OPRD1 inv: inverse agonists of MOR-DOR heterodimerization, primary screen, cell-based, luminescence; inhibition, % at 9.3 µM; cell-based MOR-DOR heterodimer luminescence, inverse agonism; 340,000 compounds, 0.21% hits; in the data active = inhibition above about 22%, passing the limit was not always enough;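 also: 0% = cells with DMSO and 100% = wells without cells with DMSO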
HTR5A inv ag: HTR5A inverse agonists in luminescence cell assay, primary screen, counter-screen for OPRM1-OPRD1 heterodimer inverse agonist project, full-deck HTS; inhibition, % at 9.3 µM; HTR5A cell line, inverse agonism; 5-hydroxytryptamine receptor 5A (Homo sapiens), P47898; AID 504634, 2011; 340,000 compounds, 0.083% hits; in the data active = inhibition mostly above about 23%, no sharp cut-off; inactive = mostly below about 18%;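 also: 0% = cells with DMSO and 100% = no-cell wells with DMSO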
Target sequence (P47898 whole entry, looked up): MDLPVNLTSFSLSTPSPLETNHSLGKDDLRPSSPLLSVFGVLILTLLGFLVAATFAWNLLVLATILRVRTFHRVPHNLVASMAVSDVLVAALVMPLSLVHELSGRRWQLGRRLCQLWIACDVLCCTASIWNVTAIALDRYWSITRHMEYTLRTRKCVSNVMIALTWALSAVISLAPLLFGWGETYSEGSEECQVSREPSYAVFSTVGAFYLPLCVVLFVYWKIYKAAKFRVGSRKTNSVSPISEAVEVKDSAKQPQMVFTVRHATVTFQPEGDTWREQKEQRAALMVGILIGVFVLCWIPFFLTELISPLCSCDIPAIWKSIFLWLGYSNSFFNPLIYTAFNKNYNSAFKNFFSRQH
HTR5A ag ctr: HTR5A agonists in luminescence cell assay, primary screen, counter-screen for OPRM1-OPRD1 heterodimer agonist project, full-deck HTS; activation, % at 9.3 µM; AID 504692, 2011; 5-hydroxytryptamine receptor 5A (Homo sapiens), P47898; cell-based; 340,000 compounds, 0.61% hits; in the data active = activation mostly above about 9.5%, no sharp cut-off; inactive = mostly below about 7.6%;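 also: 0% = cells with vehicle only and 100% = reference agonist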
MOR-DOR ag-2: OPRM1-OPRD1 heterodimerization promoters, counter-screen for HTR5A agonist project, cell-based, luminescence; shares compounds with HTR5A ag ctr; U2OS counter-screen cells, complementation luminescence, 3 h; activation, % at 9.3 µM; 800 compounds, 13% hits; AID 504913, 2011
HTR5A ag conf: HTR5A agonists, retest of hits, confirmation, cell-based, luminescence; AID 504915, 2011; shares compounds with HTR5A ag ctr; activation, % at 9.3 µM; 800 compounds, 17% hits; HTR5A agonist cell assay; in the data active = activation above about 17%;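 also: 0% = cells with vehicle only and 100% = full reference agonist response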
The depositor's hits bear a star; / = no result given. A selection: hits, their analogues and other compounds. The true share with any hit is near 1.1%. Rule as the data show it, unless noted: active = activation above about 18%; inactive = the rest.

SMILES	MOR-DOR ag-1	OPRM1-OPRD1 inv	HTR5A inv ag	HTR5A ag ctr	MOR-DOR ag-2	HTR5A ag conf
COc1ccc(CNC(=O)C[C@H]2C(=O)N(CCc3ccccc3)C[C@@H]2Cc2ccccc2)cc1	0	3	15	-6	/	/
Cc1ccc(C(=O)COC(=O)C(C)N2C(=O)C3C4CCC(C4)C3C2=O)cc1C (stereo not given)	-2	14	8	-1	/	/
CC(=O)Nc1ccc(NC(=O)C(C)OC(=O)[C@@H]2CCCN2C(=O)c2cccs2)cc1 (stereo not given in full)	-3	13	-2	1	/	/
CC(C)(C)S(=O)(=O)N1Cc2ccc(CO)cc2[C@@H]1CCO	-2	9	-9	2	/	/
CC(C)(C)c1ccc(Oc2ccc(NC(=O)c3ccco3)cn2)cc1	6	-32	16	16*	28*	-2
CCOc1ccc2noc3c2c1C(=O)c1ccccc1-3	11	-63	9	-5	/	/
CCOc1ccc(CNC(=O)NS(=O)(=O)c2ccc(OC)cc2)cc1	1	-5	-50	15*	23*	4
COc1ccc(C(=O)Nc2cccnc2)cc1S(=O)(=O)N1CCOCC1	0	0	-43	16*	1	1
CCCCCCCCOC(=O)CCc1c(C)[nH]c(=S)[nH]c1=O	5	-31	-62	15*	4	7
COc1ccc(CCNC(=O)COc2ccc(N(C)S(=O)(=O)c3ccc(C)cc3)cc2)cc1	0	-1	1	16*	-1	-4
CS(=O)(=O)C1=C(O)C(=O)N(CCCC(=O)O)C1c1ccccc1F (stereo not given)	0	1	-43	16*	0	7
CN1CCS/C1=C/C=C1/SC(=S)N(Cc2ccccc2)C1=O	-4	23	2	0	/	/
O=C(COC(=O)/C=C/c1ccc(C(F)(F)F)cc1)NC(=O)NCc1ccco1	1	-2	-48	20*	119*	1
Cc1cc(OCCn2nc(C(=O)O)c3ccccc3c2=O)ccc1C(C)C	3	-21	-55	20*	-2	-9
CCOc1ccc(Cn2nnc(C(=O)Nc3cc(OC)cc(OC)c3)c2N)cc1	3	-13	-3	1	/	/
Cc1nc(Nc2ccc(Cl)cc2)c(C#N)c(=O)[nH]1	-2	12	-43	16*	0	2
CCOC(=O)N1CCN(c2ncnc3c2[nH]c2ccc(OC)cc23)CC1	0	1	-45	14	/	/
c1ccc2c(-c3csc(-c4ccncc4)n3)c[nH]c2c1	0	3	-59	21*	2	-2
COc1ccc(OC)c(NC(=S)N(CCc2c(C)[nH]c3ccc(C)cc23)Cc2cccs2)c1	4	-20	-68	24*	-1	-2
COc1ccc(NC(=O)O/N=C2/CCCc3ccc(OC)cc32)cc1	-2	12	-69	19*	2	28*
COc1ccccc1N1CCN(C(=O)c2noc(C)c2[N+](=O)[O-])CC1	-1	6	8	9	/	/
CCOC(=O)c1cc2sc(C)cc2n1CC(=O)NCc1ccc(F)cc1	8	-47	-22	20*	3	5
OCC#CCSc1nnc(-c2ccncc2)o1	-5	20	-43	16*	20*	2
O=C(Nc1ccccc1)C1=C(c2ccccc2)S(=O)(=O)CCS1(=O)=O	0	2	15	-5	/	/
CC(C)[C@H](NC(=O)c1ccccc1)C(=O)OCC(=O)Nc1ccc(S(=O)(=O)N2CCOCC2)cc1	-4	17	-11	3	/	/
SMILES	MOR-DOR ag-1	OPRM1-OPRD1 inv	HTR5A inv ag	HTR5A ag ctr	MOR-DOR ag-2	HTR5A ag conf
CCOC(=O)C1(CCOc2ccccc2)CCN(Cc2ccc(O)c(Cl)c2)CC1	7	-36	22	-6	/	/
COc1ccc(CN(C(=O)CSc2nnc(-c3c[nH]c4ccccc34)o2)c2ccc(F)cc2)cc1OC	4	-23	-44	16*	27*	1
Cc1cccn2c(=O)c(C=O)c(Nc3ccccc3)nc12	-2	14	-8	3	/	/
Cc1nn(-c2ccc(Cl)cc2)c2sc(C(=O)N3CCN(c4ccccn4)CC3)cc12	-3	14	-56	22*	1	-1
COC(=O)C1=C(CS(=O)(=O)c2ccc(Cl)cc2)NC(=O)NC1c1ccc(O)cc1 (stereo not given)	0	0	34	0	/	/
CC(C)c1ccc(NC(=O)CNCC(c2ccccc2)N(C)C)cc1 (stereo not given)	0	-1	-1	-6	/	/
O=C(OCC12CC3CC(CC(C3)C1)C2)c1ccc(NCc2cc(O)ccc2O)cc1	11	-54	-67	17*	44*	4
COc1ccc(S(=O)(=O)N(Cc2ccccc2)Cc2nc3ccccc3c(=O)[nH]2)cc1	3	-12	-6	0	/	/
CS(=O)c1ccc(-n2c(=O)n(Cc3ccccc3)c(=O)c3[nH]cnc32)cc1 (stereo not given)	-3	14	-13	4	/	/
CCC(=O)c1ccccc1OCC(=O)Nc1c(C)cccc1C	0	0	12	16*	1	-6
CCOC(=O)[C@@H]1[C@H]2COc3ccccc3[C@H]2N2C(=O)N(c3ccccc3)C(=O)[C@]12C	-1	3	-4	0	/	/
Cc1ccccc1-c1cc(C(=O)Nc2sc(C)c(C)c2C(N)=O)c2ccccc2n1	-1	5	-45	17*	5	-2
C(=N\Nc1nc2ccccc2[nH]1)/c1ccccn1	-1	6	-10	-1	/	/
CCOC(=O)C1=C(O)/C(=C/c2ccc(-c3ccccc3C(=O)O)o2)SC1=Nc1ccc(OC)cc1	-5	20	8	-1	/	/
CC1(C)CC(n2c(NCCO)nc3c(c2=O)C2(CCCC2)Cc2ccccc2-3)CCO1 (stereo not given)	4	-26	-60	23*	1	0
CCOc1cc(N2CCOCC2)c(OCC)cc1NC(=O)c1cc(-c2ccco2)nc2ccccc12	15	-87	-24	24*	96*	8
CCc1ccc(-c2cnc3nc[nH]c(=O)c3n2)cc1	-2	12	-8	1	/	/
COc1ccc(N(CC(=O)N/N=C/c2ccc3c(c2)OCO3)S(=O)(=O)c2ccc(NC(C)=O)cc2)cc1	-3	16	-7	-3	/	/
CC1CCN(C(=O)COc2ccc3ccccc3c2Br)CC1	3	-19	13	-3	/	/
O=C1CC(c2ccccc2)Sc2ccccc2N1 (stereo not given)	-3	12	-47	17*	2	3
Cc1ccccc1C1=C/C(=C(\SS/C(C(=O)c2ccc(OCC(=O)O)c(Cl)c2Cl)=C2\C=C(c3ccccc3C)SS2)C(=O)c2ccc(OCC(=O)O)c(Cl)c2Cl)SS1	-2	10	8	-2	/	/
O=C1C(C=NCCCN2CCCC2=O)=C(O)c2ccccc21	-1	4	-7	18*	28*	13
